Screening data as filed in PubChem BioAssay.
Rab9 prom act = qHTS Assay for Rab9 Promoter Activators; Huh7 Rab9 promoter-luciferase reporter, luminescence, 24 h; Potency, µM (titrated, usually from 9.22 µM), without a hit: top-dose activation, negative = inhibition, hits mostly activators; actives 2.8% (n = 320,000); note: % of control where 0% means no effect; nearly all actives have a fitted effect of over 60% in size
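Stable Rab9-luc Huh7, 1500 cells/well, 2 h settle; cmpd in DMSO, 24 h, 37 °C/5% CO2; luciferase reagent 10 min RT; luminescence.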
NPC1 prom act = qHTS Assay for NPC1 Promoter Activators; AID 485313, 2010; Potency, µM (titrated, usually from 9.22 µM), for the others: at the top dose activation, actives largely listed as activators; actives 2.4% (n = 320,000); Huh7 NPC1 promoter luciferase reporter, 24 h; note: % of control where 0% means no effect; nearly all actives have a fitted effect of over 60% in size
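Cells: Huh7 expressing luciferase under the NPC1 promoter, 1500/well. Seeded 2 h, compound added, incubated 24 h at 37 °C. Luciferase reagent, 10 min ambient, then luminescence.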
ELG1 genotox = qHTS screen for small molecules that induce genotoxicity in human embryonic kidney (HEK293T) cells expressing luciferase-tagged ELG1 | HEK293T ELG1-luciferase reporter, luminescence, 16 h | Potency, µM (series often up to 46 µM), for inactives: at the top dose activity change, positive = activation, most hits filed as activators | actives 1.3% (n = 330,000); note: % of control where 0% means no effect; nearly all actives have a fitted effect of over 60% in size
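DMSO vehicle served as control against compound-treated ELG1-luciferase HEK293T cells; exposure lasted 16 hr at 37 °C and 5% CO2, followed by ONE-Glo luminescence detection after 30 min.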
SMN2 splice up = qHTS Assay for Enhancers of SMN2 Splice Variant Expression; HEK293 SMN2-luciferase splicing reporter, luminescence, 30-36 h; Potency, µM (highest dose often 46.1 µM), without a hit: top-dose activity change, positive = activation, actives largely listed as activators; actives 2.8% (n = 210,000); note: % of control where 0% means no effect; nearly all actives have a fitted effect of over 55% in size
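HEK293 cells carry an SMN2 […]–luciferase reporter in which exon 7 inclusion puts luciferase in frame. Cells were plated 10-12 h before compound addition, then incubated 30-36 h at 37C. ONE-Glo luminescence was read; sodium butyrate at 4.5 mM final served as control.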
p53 reactivation = qHTS assay for re-activators of p53 using a Luc reporter; AID 504706, 2011; actives 0.063% (n = 320,000); Potency, µM (titrated, usually from 92.2 µM), for the others: at the highest dose activity change, positive = activation, hits mostly activators; H1299 p53-A138V BP100-luciferase reporter, luminescence, 24 h; note: % of control where 0% means no effect; nearly all actives have a fitted effect of over 45% in size
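p53-null H1299 cells stably carrying temperature-sensitive p53-A138V and a BP100-luciferase reporter were pinned with compounds (4-point, 1:5 series) and held 24 hrs at 37 deg C. Luminescence was read 10 min after detection reagent.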
FLuc modulator = qHTS profiling assay for firefly luciferase inhibitor/activator using purifed enzyme and Km concentrations of substrates (counterscreen for miR-21 project). purified FLuc, Km substrates, luminescence inhibition. AID 588342, 2011. actives 6.9% (n = 360,000). Potency, µM (series often up to 57.5 µM), for inactives: at the highest dose activity change, negative = inhibition, actives largely listed as inhibitors;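 note: plate controls were vehicle for no effect and reference inhibitor for full effect; nearly all actives have a fitted effect of over 55% in size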
Target sequence (P08659 whole entry, looked up): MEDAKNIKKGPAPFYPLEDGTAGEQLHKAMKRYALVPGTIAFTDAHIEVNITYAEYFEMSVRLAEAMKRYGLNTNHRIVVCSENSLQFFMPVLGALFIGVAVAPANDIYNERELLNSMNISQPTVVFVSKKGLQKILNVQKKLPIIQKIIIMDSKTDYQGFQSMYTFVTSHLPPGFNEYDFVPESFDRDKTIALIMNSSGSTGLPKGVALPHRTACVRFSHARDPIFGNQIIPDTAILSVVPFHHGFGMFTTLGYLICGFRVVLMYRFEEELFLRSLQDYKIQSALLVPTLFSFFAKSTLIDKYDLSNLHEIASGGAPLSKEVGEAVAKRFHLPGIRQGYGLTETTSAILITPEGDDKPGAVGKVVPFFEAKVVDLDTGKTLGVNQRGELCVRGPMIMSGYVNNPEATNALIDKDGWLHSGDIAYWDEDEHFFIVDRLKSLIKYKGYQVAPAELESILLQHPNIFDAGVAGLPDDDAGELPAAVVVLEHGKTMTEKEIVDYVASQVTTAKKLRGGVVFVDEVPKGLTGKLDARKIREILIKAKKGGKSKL
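Purified P. pyralis luciferase (10nM final) with 10uM D-luciferin and 10uM ATP (Km levels) in 50mM Tris acetate pH 7.5, 10mM Mg acetate, 0.01% Tween-20, 0.05% BSA; qHTS 6-point titration, ~60 µM downward; luminescence read.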
* hit, by the source's call. The list is not random: actives were taken first. Their share in the collection is about 7.3%. Calls come from the whole dose curve; as a rule, active = well fitted curve in the direction sought with a large enough effect; inconclusive = small, poorly fitted or top-dose-only effect, or another doubt; inactive = no such curve, though single readings can be large; an effect the other way counts as inactive or inconclusive. Potency is the fitted concentration of half-maximal effect.

What do the screens show for `N/C(=N\OC(=O)C1CCCCC1)c1cccc([N+](=O)[O-])c1`?
Rab9 prom act: 24%; NPC1 prom act: 11%; ELG1 genotox: inconclusive; SMN2 splice up: 10%; p53 reactivation: inconclusive; FLuc modulator: 11µM*

How did FC(F)(F)c1cc(NC(=S)NC23CC4CC(CC(C4)C2)C3)cc(C(F)(F)F)c1 do in these assays?
SMN2 splice up: 9%

Results for Cc1nc2ccc(S(=O)(=O)Nc3cc(-c4nc5cccnc5s4)ccc3C)cc2s1 ?
Rab9 prom act: 2%; NPC1 prom act: -5%; ELG1 genotox: inconclusive; SMN2 splice up: 16µM*; p53 reactivation: inconclusive; FLuc modulator: 19µM*

Results for C=CCn1c(SCC(=O)O)nnc1-c1cccc(Cl)c1 ?
Rab9 prom act: -6%; NPC1 prom act: -3%; ELG1 genotox: 0%; SMN2 splice up: 5%; p53 reactivation: 1%; FLuc modulator: -1%

How did CCc1ccc(NC(=O)Cn2c(=O)n(CCCCC(=O)NCCc3ccccc3)c(=O)c3ccccc32)cc1 do in these assays?
SMN2 splice up: -13%; FLuc modulator: 2%

How did Cn1c(NC(=O)c2ccc(C(C)(C)C)cc2)cc(=O)n(C)c1=O do in these assays?
Rab9 prom act: 17%; NPC1 prom act: 14%; ELG1 genotox: 9.2µM*; SMN2 splice up: 8%; p53 reactivation: 8%; FLuc modulator: -10%

Results for O=C(Nc1ccsc1C(=O)NC1CCCCC1)c1ccc(F)cc1 ?
Rab9 prom act: -3%; NPC1 prom act: -4%; ELG1 genotox: 10%; SMN2 splice up: -16%; p53 reactivation: -4%; FLuc modulator: -10%

What do the screens show for `C/C(=N\NC(=O)c1ccc2c(c1)OCO2)c1ccc2c(c1)OCO2`?
Rab9 prom act: 3.5µM*; NPC1 prom act: inconclusive; ELG1 genotox: 10%; SMN2 splice up: 16µM*; p53 reactivation: inconclusive; FLuc modulator: 13µM*

What do the screens show for `Cc1ccc(-n2cc(CN3CCCN(C=O)CC3)c(-c3ccc(F)cc3)n2)cc1`?
Rab9 prom act: -3%; NPC1 prom act: -4%; ELG1 genotox: -1%; p53 reactivation: -1%; FLuc modulator: inconclusive

What do the screens show for `COc1ccc(-c2nc(SCC(=O)Nc3cc(C)on3)n[nH]2)cc1`?
Rab9 prom act: 1%; NPC1 prom act: 0%; ELG1 genotox: 11%; SMN2 splice up: -11%; p53 reactivation: 9%; FLuc modulator: 21µM*

Results for CCCN(c1ccc(C(C)C)cc1)S(=O)(=O)c1ccc2c(c1)CCN2C(=O)CC ?
SMN2 splice up: 5%; FLuc modulator: -2%

What do the screens show for `N#Cc1cc2c(OCC(O)CN3CCN(C(c4ccccc4)c4ccccc4)CC3)cccc2[nH]1` (stereo not drawn)?
SMN2 splice up: -4%

Results for COc1ccc(C2C(=O)c3ccccc3C2=O)cc1OC ?
Rab9 prom act: inconclusive; NPC1 prom act: 28%; ELG1 genotox: -4%; p53 reactivation: -4%; FLuc modulator: 8.5µM*

Results for O=C1Cc2cc(NS(=O)(=O)c3cc(F)ccc3F)cc3c2N1CCC3 ?
Rab9 prom act: -5%; NPC1 prom act: -2%; ELG1 genotox: 4%; p53 reactivation: -3%; FLuc modulator: 1%

How did CCC(=O)Nc1ccc(C(=O)Nc2ccc(OC)cc2[N+](=O)[O-])cc1 do in these assays?
Rab9 prom act: -5%; NPC1 prom act: 0%; ELG1 genotox: 11%; p53 reactivation: -1%; FLuc modulator: -2%

How did Fc1ccc(/C=N/NC(=S)Nc2cccnc2)cc1F do in these assays?
Rab9 prom act: 2%; NPC1 prom act: 7%; ELG1 genotox: -2%; SMN2 splice up: -11%; p53 reactivation: 9%; FLuc modulator: -3%

Results for Cc1ccc(CC2CC(=O)N(c3nc4ccccc4s3)C2=O)cc1 (stereo not drawn) ?
Rab9 prom act: -9%; NPC1 prom act: -1%; ELG1 genotox: 0%; p53 reactivation: -3%; FLuc modulator: 27µM*
